# Assay results from PubChem BioAssay (NCI).
# About 83,000 compounds went through this panel and 20% of them were active in at least one assay; those are over-represented in the sample as a whole.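 96-well plates, one dose, 48 hours. Percent growth reported; active if below 10.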 A number with no mark means an inactive call. The source made the active and inactive calls.
# What was measured:
# Test in all cases: NCI-60 one-dose screen, 48 h (100 = growth as untreated, 0 = no growth, -100 = all killed)
# Conditions in all cases: 10 µM unless noted
# SK-MEL-2 melanoma = test system: SK-MEL-2 melanoma
# EKVX NSCLC = test system: EKVX NSCLC
# SN12C renal = test system: SN12C renal
# UO-31 renal = test system: UO-31 renal
# TK-10 renal = test system: TK-10 renal
# ACHN renal = test system: ACHN renal
# CAKI-1 renal = test system: CAKI-1 renal
# A498 renal = test system: A498 renal
# CCRF-CEM leukemia = test system: CCRF-CEM leukemia
# MOLT-4 leukemia = test system: MOLT-4 leukemia
# SR leukemia = test system: SR leukemia
# RPMI-8226 leukemia = test system: RPMI-8226 leukemia
# OVCAR-8 ovarian = test system: OVCAR-8 ovarian
# OVCAR-5 ovarian = test system: OVCAR-5 ovarian
# OVCAR-4 ovarian = test system: OVCAR-4 ovarian
# SK-OV-3 ovarian = test system: SK-OV-3 ovarian
# IGROV1 ovarian = test system: IGROV1 ovarian
# OVCAR-3 ovarian = test system: OVCAR-3 ovarian
# HS 578T breast = test system: HS 578T breast
# NCI/ADR-RES ovarian = test system: NCI/ADR-RES ovarian
Structure (SMILES),growth (SK-MEL-2 melanoma) [%],growth (EKVX NSCLC),growth (SN12C renal) [%],growth (UO-31 renal) [%],growth (TK-10 renal) [%],growth (ACHN renal) [%],growth (CAKI-1 renal),growth (A498 renal) [%],growth (CCRF-CEM leukemia),growth (MOLT-4 leukemia),growth (SR leukemia),growth (RPMI-8226 leukemia),growth (OVCAR-8 ovarian),growth (OVCAR-5 ovarian) [%],growth (OVCAR-4 ovarian),growth (SK-OV-3 ovarian) [%],growth (IGROV1 ovarian) [%],growth (OVCAR-3 ovarian),growth (HS 578T breast) [%],growth (NCI/ADR-RES ovarian)
N#Cc1nc(-c2ccccc2)oc1S(=O)(=O)N1CCN(c2ccc(F)cc2)CC1,95.2,118%,79.4,80.3,44.1,53.8,62.2%,110,-31% (active),-15.7% (active),-20.3% (active),36%,63.1%,102,107%,109,45.6,51.9%,103,96.4%
Cc1ccccc1Nc1cc(O)c2c(=O)cc(-c3ccccc3)oc2c1,65.7,35.5%,31.8,42.3,110,34.5,39%,31.3,29.5%,25.8%,7.93% (active),29.7%,52.5%,89.2,53.1%,59.3,45.3,-4.27% (active),44.7,4.9% (active)
CC(=O)O[C@H]1C[C@@H]2C(C)(C)C(=O)CC[C@@]2(C)c2ccc(C(C)C)cc21,109,99.3%,107,91.8,97.2,107,89.6%,100,108%,108%,105%,108%,101%,119,104%,109,101,102%,102,108%
COc1cc2c(c(OC)c1OC)C(=O)CC(c1cccc(NC(=O)c3ccc(C#N)cc3)c1)O2 (stereo not given),69,83.8%,83,62.8,89.4,81.2,77.1%,82.2,25.3%,27%,41.7%,30.8%,40.9%,101,63%,99.1,85.5,76.5%,90.3,50.7%
O=C(Nc1cc(Cl)ccc1O)c1cccc(Nc2ccnc(C(F)(F)F)c2)c1,56.2,9.67% (active),35,25.5,46.6,27.2,-2.35% (active),45.3,8.35% (active),-41.2% (active),25%,3.8% (active),39.4%,77.8,33.8%,56.4,75.7,53.4%,60.4,15.2%
O=C(/C=C/c1ccccc1)c1ccc(Nc2nc(Nc3ccc(F)cc3)nc(Nc3ccc(Cl)cc3)n2)cc1,92,79.2%,99.6,82,106,93.1,87.4%,94.5,26.3%,83.6%,78.2%,-9.92% (active),58.4%,102,90.8%,103,90.8,80.2%,99.7,76.7%
COc1ccc(/C=C/C(c2cc(OC)c(OC)c(OC)c2)n2cncn2)cc1 (stereo not given),12.9,66%,62,64.4,48.5,57.5,51.6%,36.4,35.1%,39.4%,18.9%,50.8%,52.2%,90.2,96.8%,35.5,64.6,9.06% (active),51.2,36.3%
O=S(=O)(Nc1cc(Sc2cccc3cccnc23)c(O)c2ccccc12)c1ccccc1,13.4,36.4%,29.6,23.7,23.4,16.9,25.9%,70.4,4.22% (active),-7.99% (active),5.4% (active),-4.98% (active),9.56% (active),47.1,-100% (active),52.1,10.4,-81.2% (active),40.3,8.88% (active)
